Article PMC7862700, “An all-to-all approach to the identification of sequence-specific readers for epigenetic DNA modifications on cytosine”

Experiments:
Assay in all cases: DAPPL (digital affinity profiling via proximity ligation, sequencing); 10 mM Tris-HCl pH 7.5, 50 mM NaCl, 1 mM DTT, 4% glycerol, room temperature, 30 min; GST-TFs on glutathione beads, 16-mer random dsDNA library, 0.1% formaldehyde crosslink after washing; high values mean tight binding
FEV = biological target: T1, FEV (Homo sapiens, UniProt Q99581 1-238); settings: protein: recombinant; tags: N-terminal GST; dsDNA, one strand shown
T1 sequence: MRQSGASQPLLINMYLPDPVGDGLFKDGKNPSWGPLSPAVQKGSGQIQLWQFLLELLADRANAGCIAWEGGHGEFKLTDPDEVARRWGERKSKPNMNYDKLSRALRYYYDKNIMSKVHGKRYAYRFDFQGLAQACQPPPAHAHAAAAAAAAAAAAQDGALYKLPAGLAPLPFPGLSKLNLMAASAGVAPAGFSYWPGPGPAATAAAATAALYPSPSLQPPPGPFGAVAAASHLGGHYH
Method in brief: (§1)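 Sequencing on an Illumina NextSeq500 followed washing, crosslinking with 0.1% formaldehyde, proximity ligation (BsaI/T4 ligase, 1 h, 37 °C) and PCR amplification of pools that had been incubated for 30 min at room temperature with 200 nmole of a random double-stranded 16-mer DNA library in Tris/NaCl/DTT/glycerol buffer. Each pool held DNA-barcoded human transcription factors, expressed in yeast as GST fusions and captured on glutathione beads, plus a tag-only sample. Binding signal is a hexamer's read frequency for a factor divided by its frequency in the tag-only sample.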

ETV5 = ETV5 (Homo sapiens, UniProt P41161 1-510); settings: protein: recombinant; tags: N-terminal GST; dsDNA, one strand shown
ETV5, sequence (P41161 whole entry): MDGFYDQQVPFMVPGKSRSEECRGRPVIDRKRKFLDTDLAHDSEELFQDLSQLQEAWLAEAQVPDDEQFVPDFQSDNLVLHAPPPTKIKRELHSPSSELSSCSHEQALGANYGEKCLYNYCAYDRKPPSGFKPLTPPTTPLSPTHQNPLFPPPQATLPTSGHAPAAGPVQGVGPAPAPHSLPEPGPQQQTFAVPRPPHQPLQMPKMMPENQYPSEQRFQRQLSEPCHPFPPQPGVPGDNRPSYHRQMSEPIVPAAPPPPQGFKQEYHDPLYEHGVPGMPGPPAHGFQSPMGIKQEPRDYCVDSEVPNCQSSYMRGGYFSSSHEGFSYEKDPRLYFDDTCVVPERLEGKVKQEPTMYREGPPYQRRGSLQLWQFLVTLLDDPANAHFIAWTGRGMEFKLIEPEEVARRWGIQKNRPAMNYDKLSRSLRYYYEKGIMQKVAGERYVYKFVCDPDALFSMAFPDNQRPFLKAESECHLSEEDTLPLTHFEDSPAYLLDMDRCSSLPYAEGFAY
Method in brief: as §1

HSF1 = HSF1 (Homo sapiens, UniProt Q00613 1-529); settings: protein: recombinant; tags: N-terminal GST; chain copies: 3; dsDNA, one strand shown
HSF1, sequence (Q00613 whole entry): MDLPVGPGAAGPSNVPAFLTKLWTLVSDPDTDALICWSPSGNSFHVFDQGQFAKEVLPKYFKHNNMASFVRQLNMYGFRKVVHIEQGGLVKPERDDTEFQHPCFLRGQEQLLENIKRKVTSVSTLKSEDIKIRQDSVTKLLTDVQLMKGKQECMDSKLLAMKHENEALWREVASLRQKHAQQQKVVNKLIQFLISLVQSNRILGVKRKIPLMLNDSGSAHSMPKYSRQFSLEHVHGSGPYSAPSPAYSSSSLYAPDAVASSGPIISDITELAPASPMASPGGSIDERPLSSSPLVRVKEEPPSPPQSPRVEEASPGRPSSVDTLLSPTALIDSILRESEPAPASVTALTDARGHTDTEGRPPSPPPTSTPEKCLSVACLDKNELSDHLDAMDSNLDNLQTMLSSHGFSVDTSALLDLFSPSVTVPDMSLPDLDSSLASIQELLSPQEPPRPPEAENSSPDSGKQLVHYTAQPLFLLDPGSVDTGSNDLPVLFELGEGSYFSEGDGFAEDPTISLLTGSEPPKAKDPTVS
Method in brief: as §1

SPIC = biological target: T2, SPIC (Homo sapiens, UniProt Q8N5J4 1-248); settings: protein: recombinant; tags: N-terminal GST; dsDNA, one strand shown
T2 sequence: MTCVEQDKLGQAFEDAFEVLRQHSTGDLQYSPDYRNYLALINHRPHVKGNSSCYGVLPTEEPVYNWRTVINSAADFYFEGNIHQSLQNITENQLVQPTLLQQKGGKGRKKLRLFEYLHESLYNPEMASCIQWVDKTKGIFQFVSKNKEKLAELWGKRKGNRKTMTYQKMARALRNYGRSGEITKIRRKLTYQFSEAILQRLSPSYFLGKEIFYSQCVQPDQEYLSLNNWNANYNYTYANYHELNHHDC
Method in brief: as §1

ELF4 = ELF4 (Homo sapiens, UniProt Q99607 1-663); settings: protein: recombinant; tags: N-terminal GST; dsDNA, one strand shown
ELF4, sequence (Q99607 whole entry): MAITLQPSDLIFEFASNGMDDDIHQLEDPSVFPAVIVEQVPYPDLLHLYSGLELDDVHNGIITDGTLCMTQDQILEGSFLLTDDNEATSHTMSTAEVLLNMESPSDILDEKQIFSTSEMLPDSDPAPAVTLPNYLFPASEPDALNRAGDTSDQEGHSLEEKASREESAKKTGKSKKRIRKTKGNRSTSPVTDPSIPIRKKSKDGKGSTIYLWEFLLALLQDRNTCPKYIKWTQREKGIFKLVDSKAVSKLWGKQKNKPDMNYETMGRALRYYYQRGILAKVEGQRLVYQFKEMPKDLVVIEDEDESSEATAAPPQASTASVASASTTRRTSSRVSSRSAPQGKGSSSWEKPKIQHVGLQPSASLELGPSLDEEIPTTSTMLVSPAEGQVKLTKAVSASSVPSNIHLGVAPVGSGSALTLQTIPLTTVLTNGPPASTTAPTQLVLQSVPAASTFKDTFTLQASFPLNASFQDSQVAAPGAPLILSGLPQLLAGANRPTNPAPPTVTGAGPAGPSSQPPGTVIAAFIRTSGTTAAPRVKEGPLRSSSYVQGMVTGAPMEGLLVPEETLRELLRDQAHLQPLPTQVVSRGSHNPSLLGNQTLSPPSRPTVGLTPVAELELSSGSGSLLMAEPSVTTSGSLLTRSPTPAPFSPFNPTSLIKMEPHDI
Method in brief: as §1

ELK4 = biological target: T3, ELK4 (Homo sapiens, UniProt P28324-2 1-405); settings: protein: recombinant; tags: N-terminal GST; dsDNA, one strand shown
T3 sequence: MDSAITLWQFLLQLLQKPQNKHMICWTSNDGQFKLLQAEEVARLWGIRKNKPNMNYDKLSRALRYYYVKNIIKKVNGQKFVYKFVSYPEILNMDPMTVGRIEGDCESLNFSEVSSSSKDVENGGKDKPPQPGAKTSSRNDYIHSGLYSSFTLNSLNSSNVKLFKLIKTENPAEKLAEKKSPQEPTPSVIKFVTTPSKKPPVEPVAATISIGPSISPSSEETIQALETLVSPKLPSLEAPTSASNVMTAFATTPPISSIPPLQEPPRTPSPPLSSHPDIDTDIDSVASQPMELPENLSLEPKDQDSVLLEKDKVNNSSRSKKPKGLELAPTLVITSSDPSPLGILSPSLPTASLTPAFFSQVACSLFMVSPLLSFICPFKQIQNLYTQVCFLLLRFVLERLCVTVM
Method in brief: as §1

ETV2 = biological target: T4, ETV2 (Homo sapiens, UniProt O00321 1-342); settings: protein: recombinant; tags: N-terminal GST; dsDNA, one strand shown
T4 sequence: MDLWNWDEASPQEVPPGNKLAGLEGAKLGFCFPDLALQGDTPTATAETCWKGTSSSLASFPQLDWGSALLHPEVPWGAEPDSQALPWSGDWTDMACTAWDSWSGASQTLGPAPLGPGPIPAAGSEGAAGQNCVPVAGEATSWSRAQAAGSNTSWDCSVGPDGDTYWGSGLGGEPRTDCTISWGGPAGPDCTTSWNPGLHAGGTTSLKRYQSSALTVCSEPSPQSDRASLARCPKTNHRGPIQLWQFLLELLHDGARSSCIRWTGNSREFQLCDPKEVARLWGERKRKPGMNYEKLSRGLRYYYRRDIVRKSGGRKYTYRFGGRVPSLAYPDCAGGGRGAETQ
Method in brief: as §1

ELF3 = biological target: T5, ELF3 (Homo sapiens, UniProt P78545 1-371); settings: protein: recombinant; tags: N-terminal GST; dsDNA, one strand shown
T5 sequence: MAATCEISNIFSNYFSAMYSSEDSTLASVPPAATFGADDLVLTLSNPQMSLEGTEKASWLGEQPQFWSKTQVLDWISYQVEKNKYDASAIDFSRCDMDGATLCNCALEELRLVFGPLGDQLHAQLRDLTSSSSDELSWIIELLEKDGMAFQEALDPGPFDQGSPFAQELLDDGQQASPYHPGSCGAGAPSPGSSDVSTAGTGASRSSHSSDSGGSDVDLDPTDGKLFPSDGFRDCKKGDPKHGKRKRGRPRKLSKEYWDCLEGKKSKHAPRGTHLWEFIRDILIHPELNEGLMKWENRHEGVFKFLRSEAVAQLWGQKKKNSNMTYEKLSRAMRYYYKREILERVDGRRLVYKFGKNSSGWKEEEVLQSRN
Method in brief: as §1

ETV1 = ETV1 (Homo sapiens, UniProt P50549 1-477); settings: protein: recombinant; tags: N-terminal GST; dsDNA, one strand shown
ETV1, sequence (P50549 whole entry): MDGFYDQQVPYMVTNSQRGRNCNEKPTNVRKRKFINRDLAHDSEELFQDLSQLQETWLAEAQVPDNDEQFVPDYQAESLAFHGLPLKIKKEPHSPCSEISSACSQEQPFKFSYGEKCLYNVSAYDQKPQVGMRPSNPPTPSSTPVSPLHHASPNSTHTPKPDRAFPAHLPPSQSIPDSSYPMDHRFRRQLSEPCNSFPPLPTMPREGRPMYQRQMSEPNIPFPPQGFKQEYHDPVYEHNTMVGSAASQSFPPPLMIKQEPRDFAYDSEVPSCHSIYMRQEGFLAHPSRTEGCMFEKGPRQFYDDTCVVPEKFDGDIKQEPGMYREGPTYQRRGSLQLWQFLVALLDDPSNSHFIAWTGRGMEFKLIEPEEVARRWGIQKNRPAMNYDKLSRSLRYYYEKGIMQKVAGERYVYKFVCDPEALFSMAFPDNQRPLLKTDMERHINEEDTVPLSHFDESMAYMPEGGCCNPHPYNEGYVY
Method in brief: as §1

ERF = biological target: T6, ERF (Homo sapiens, UniProt P50548 1-548); settings: protein: recombinant; tags: N-terminal GST; dsDNA, one strand shown
T6 sequence: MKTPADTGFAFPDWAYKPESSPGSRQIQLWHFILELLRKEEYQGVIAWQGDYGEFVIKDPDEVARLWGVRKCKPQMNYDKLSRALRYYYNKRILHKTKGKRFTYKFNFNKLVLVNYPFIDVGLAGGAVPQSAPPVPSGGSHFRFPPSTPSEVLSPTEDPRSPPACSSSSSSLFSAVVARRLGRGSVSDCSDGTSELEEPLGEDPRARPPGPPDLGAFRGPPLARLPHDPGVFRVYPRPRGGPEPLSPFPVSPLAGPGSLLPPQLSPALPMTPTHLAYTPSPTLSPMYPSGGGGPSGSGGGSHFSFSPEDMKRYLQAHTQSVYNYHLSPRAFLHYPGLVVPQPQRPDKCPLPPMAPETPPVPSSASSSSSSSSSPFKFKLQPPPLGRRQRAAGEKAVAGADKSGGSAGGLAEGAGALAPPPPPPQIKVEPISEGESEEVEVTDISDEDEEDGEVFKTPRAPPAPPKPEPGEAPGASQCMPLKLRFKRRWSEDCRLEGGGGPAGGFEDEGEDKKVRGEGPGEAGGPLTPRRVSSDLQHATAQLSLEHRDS
Method in brief: as §1

ETV3L = biological target: T7, ETV3L (Homo sapiens, UniProt Q6ZN32 1-361); settings: protein: recombinant; tags: N-terminal GST; dsDNA, one strand shown
T7 sequence: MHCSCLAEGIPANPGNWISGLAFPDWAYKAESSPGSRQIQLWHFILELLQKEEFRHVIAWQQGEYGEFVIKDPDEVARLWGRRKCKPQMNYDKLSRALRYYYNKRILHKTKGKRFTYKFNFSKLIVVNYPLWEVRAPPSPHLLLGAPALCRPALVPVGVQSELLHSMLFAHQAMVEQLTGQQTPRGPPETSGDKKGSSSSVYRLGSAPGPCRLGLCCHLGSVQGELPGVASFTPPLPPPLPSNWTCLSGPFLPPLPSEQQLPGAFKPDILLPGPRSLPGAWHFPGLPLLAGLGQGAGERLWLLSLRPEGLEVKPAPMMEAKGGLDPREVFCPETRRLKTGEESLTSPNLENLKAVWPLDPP
Method in brief: as §1

ETS2 = biological target: T8, ETS2 (Homo sapiens, UniProt P15036 1-469); settings: protein: recombinant; tags: N-terminal GST; dsDNA, one strand shown
T8 sequence: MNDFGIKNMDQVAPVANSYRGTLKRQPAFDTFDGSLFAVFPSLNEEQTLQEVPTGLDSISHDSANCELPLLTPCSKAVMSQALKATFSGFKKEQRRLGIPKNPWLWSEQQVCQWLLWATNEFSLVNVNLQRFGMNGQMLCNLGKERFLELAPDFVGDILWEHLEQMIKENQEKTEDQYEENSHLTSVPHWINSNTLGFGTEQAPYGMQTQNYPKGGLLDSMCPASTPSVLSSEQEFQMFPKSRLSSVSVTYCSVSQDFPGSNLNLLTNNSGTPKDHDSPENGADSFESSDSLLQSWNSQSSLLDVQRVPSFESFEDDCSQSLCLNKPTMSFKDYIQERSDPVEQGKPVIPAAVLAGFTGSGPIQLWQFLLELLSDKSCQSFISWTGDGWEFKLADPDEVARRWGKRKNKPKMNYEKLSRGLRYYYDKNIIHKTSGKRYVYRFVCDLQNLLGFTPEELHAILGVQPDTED
Method in brief: as §1

SPDEF = biological target: T9, SPDEF (Homo sapiens, UniProt O95238 1-335); settings: protein: recombinant; tags: N-terminal GST; dsDNA, one strand shown
T9 sequence: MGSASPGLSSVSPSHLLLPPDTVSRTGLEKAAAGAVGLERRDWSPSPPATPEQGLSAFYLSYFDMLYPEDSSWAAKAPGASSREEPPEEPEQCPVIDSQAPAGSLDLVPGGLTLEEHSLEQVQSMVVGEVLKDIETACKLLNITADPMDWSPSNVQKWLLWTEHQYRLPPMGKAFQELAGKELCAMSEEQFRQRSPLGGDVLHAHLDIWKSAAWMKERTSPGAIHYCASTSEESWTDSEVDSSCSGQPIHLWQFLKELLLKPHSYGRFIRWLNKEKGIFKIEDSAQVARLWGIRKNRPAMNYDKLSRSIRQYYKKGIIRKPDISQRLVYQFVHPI
Method in brief: as §1

ETV7 = biological target: T10, ETV7 (Homo sapiens, UniProt Q9Y603 1-341); settings: protein: recombinant; tags: N-terminal GST; dsDNA, one strand shown
T10 sequence: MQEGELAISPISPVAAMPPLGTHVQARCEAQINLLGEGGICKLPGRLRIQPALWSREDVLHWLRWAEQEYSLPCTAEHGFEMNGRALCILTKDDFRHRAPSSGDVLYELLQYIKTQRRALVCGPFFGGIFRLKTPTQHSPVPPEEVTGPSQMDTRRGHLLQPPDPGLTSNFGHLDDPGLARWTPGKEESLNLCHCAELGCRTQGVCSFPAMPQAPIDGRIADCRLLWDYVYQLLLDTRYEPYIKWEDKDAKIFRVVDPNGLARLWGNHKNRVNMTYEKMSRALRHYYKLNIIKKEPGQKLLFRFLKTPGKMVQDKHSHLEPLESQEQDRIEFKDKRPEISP
Method in brief: as §1

ELF5 = biological target: T11, ELF5 (Homo sapiens, UniProt Q9UKW6-2 1-255); settings: protein: recombinant; tags: N-terminal GST; dsDNA, one strand shown
T11 sequence: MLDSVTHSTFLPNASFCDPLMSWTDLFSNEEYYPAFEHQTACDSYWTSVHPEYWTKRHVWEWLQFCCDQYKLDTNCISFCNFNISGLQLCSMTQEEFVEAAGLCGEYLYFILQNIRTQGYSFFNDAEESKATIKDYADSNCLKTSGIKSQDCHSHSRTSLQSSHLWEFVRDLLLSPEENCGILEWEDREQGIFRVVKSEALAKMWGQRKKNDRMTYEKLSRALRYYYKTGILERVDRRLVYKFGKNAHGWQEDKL
Method in brief: as §1

ETV3 = biological target: T12, ETV3 (Homo sapiens, UniProt P41162-2 1-143); settings: protein: recombinant; tags: N-terminal GST; dsDNA, one strand shown
T12 sequence: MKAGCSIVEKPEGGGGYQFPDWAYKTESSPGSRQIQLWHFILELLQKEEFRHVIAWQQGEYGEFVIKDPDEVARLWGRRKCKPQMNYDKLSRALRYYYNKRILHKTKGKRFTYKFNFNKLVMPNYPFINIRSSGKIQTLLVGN
Method in brief: as §1

ETV6 = ETV6 (Homo sapiens, UniProt P41212 1-452); settings: protein: recombinant; tags: N-terminal GST; dsDNA, one strand shown
ETV6, sequence (P41212 whole entry): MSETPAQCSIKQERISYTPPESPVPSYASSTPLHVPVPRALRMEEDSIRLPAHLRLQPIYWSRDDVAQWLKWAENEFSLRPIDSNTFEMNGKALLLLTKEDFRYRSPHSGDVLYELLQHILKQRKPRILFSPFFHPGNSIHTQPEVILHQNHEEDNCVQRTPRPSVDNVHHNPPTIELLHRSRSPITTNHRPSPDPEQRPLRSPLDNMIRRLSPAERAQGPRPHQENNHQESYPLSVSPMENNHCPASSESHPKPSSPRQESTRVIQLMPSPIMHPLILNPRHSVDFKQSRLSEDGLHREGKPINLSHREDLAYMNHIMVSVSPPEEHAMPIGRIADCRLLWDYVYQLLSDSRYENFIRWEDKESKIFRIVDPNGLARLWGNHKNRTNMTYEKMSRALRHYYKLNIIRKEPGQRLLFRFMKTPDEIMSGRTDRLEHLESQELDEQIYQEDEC
Method in brief: as §1

Row | Sequence | binding signal (FEV) | binding signal (ETV5) | binding signal (HSF1) | binding signal (SPIC) | binding signal (ELF4) | binding signal (ELK4) | binding signal (ETV2) | binding signal (ELF3) | binding signal (ETV1) | binding signal (ERF) | binding signal (ETV3L) | binding signal (ETS2) | binding signal (SPDEF) | binding signal (ETV7) | binding signal (ELF5) | binding signal (ETV3) | binding signal (ETV6)
1 | TGCCCC | 1.36 fold enrichment (6-mer frequency, TF over GST control) | 1.24 fold enrichment (6-mer frequency, TF over GST control) | 1.01 fold enrichment (6-mer frequency, TF over GST control) | 1.41 fold enrichment (6-mer frequency, TF over GST control) | 1.26 fold enrichment (6-mer frequency, TF over GST control) | 1.51 fold enrichment (6-mer frequency, TF over GST control) | 1.21 fold enrichment (6-mer frequency, TF over GST control) | 1.11 fold enrichment (6-mer frequency, TF over GST control) | 1.19 fold enrichment (6-mer frequency, TF over GST control) | 1.15 fold enrichment (6-mer frequency, TF over GST control) | 1.28 fold enrichment (6-mer frequency, TF over GST control) | 1.12 fold enrichment (6-mer frequency, TF over GST control) | 1.21 fold enrichment (6-mer frequency, TF over GST control) | 1.18 fold enrichment (6-mer frequency, TF over GST control) | 1.18 fold enrichment (6-mer frequency, TF over GST control) | 1.3 fold enrichment (6-mer frequency, TF over GST control) | 1.24 fold enrichment (6-mer frequency, TF over GST control)
2 | TCGCAC | 1.12 fold enrichment (6-mer frequency, TF over GST control) | 1.01 fold enrichment (6-mer frequency, TF over GST control) | 1.03 fold enrichment (6-mer frequency, TF over GST control) | 1.06 fold enrichment (6-mer frequency, TF over GST control) | 1.13 fold enrichment (6-mer frequency, TF over GST control) | 1.08 fold enrichment (6-mer frequency, TF over GST control) | 1.07 fold enrichment (6-mer frequency, TF over GST control) | 1.18 fold enrichment (6-mer frequency, TF over GST control) | 1.04 fold enrichment (6-mer frequency, TF over GST control) | 1.06 fold enrichment (6-mer frequency, TF over GST control) | 1.06 fold enrichment (6-mer frequency, TF over GST control) | 1.04 fold enrichment (6-mer frequency, TF over GST control) | 1.05 fold enrichment (6-mer frequency, TF over GST control) | 1.03 fold enrichment (6-mer frequency, TF over GST control) | 1.06 fold enrichment (6-mer frequency, TF over GST control) | 1.07 fold enrichment (6-mer frequency, TF over GST control) | –
